Results published in the supplement of paper PMC12350171.
Counter-ions that a name gives are not always drawn. Unmarked numbers belong to inactive results.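 How the source made its calls: active = normalised median growth AUC below 0.1 of DMSO control; inactive = AUC 0.1 or higher.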

How the values were obtained:
Assay in all cases: growth AUC normalised to DMSO control (median) (fraction of control); higher = less growth inhibition, active = hit call of the paper
Conditions in all cases: 20 µM
P. vulgatus RND KO = tested on: P. vulgatus RND KO
How it was run: (§1)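 In 96-well plates of mGAM seeded at OD578 0.01, strains that had been passaged twice overnight without oxygen were exposed to approved-drug library compounds at 20 μM with 1% DMSO. Hourly OD578 readings were taken for 24 h in an anaerobic incubator. The trapezoidal-rule area under the curve, with curves truncated at entry into stationary phase, was expressed relative to same-plate vehicle wells as the median of three biological replicates.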

P. vulgatus WT = tested on: P. vulgatus WT
How it was run: as §1

[1] = tested on: S. enterica typhimurium WT
How it was run: as §1

[2] = tested on: S. enterica typhimurium tolC KO
How it was run: as §1
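Further: active when median AUC fell below 0.1.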

Compound	growth AUC normalised to DMSO control (P. vulgatus RND KO)	growth AUC normalised to DMSO control (P. vulgatus WT)	growth AUC normalised to DMSO control [1]	growth AUC normalised to DMSO control [2]
OC[C@H]1O[C@@H](n2cnc3cncnc32)[C@H](O)[C@@H]1O [Nebularine]	0.991	0.997	1	0.997
CN1CCC(=C2c3ccccc3CCc3cccnc32)CC1 [Azatadine maleate]	0.998	0.987	1	0.993
CC(C)=C/C(C)=N/Nc1nncc2ccccc12 [Budralazine]	1.02	1.08	0.999	0.989
N[C@@H](C(=O)N[C@@H]1C(=O)N2C(C(=O)O)=C(Cl)CC[C@H]12)c1ccccc1 [Loracarbef]	0.00871 (active)	0.00996 (active)	0.018 (active)	0.0264 (active)
COc1ccc(C[C@@H]2c3cc(OC)c(OC)cc3CC[N@+]2(C)CCC(=O)OCCCCCOC(=O)CC[N@@+]2(C)CCc3cc(OC)c(OC)cc3[C@H]2Cc2ccc(OC)c(OC)c2)cc1OC [Cisatracurium besylate]	1.06	1.05	1.02	0.994
CN(C)CCc1c[nH]c2ccc(C[C@H]3COC(=O)N3)cc12 [Zolmitriptan]	0.971	0.964	1	1
CCCC(CCC)C(=O)O[C@H]1C[C@H]2CC[C@@H](C1)[N+]2(C)C [Anisotropine Methylbromide]	1.09	1.12	0.997	0.994
CCN(CC)C(=O)C1(c2ccccc2)CC1CN (stereo not drawn) [Milnacipran hydrochloride]	1.02	1.01	0.999	1
CC(C)Nc1ncccn1 [Isaxonine]	0.976	0.953	0.999	1
CC(=O)Nc1ccc(CC(=O)O)cc1 [Actarit]	0.953	1.01	1	0.991
CC1=C(C(=O)O)N2C(=O)[C@@H](NC(=O)[C@H](N)c3ccccc3)[C@H]2SC1 [Cephalexin monohydrate]	1.04	1.04	0.999	0.968
CC(=O)[C@@]12O[C@](C)(c3ccccc3)O[C@@H]1C[C@H]1[C@@H]3CCC4=CC(=O)CC[C@]4(C)[C@H]3CC[C@@]12C [Algestone acetophenide]	0.955	0.983	1	0.993
CC(=O)N[C@H]1[C@H]([C@H](O)[C@H](O)CO)OC(C(=O)O)=C[C@@H]1NC(=N)N [Zanamivir]	1.06	1.1	1	1.02
CN(C)c1ccc2nc3ccc(=[N+](C)C)cc-3sc2c1 [Methylene blue]	1	1.02	0.98	0.862
Cc1ccc2c([nH]c(=O)c3c(=O)cc(C(=O)OCCC(C)C)oc32)c1C [Repirinast]	0.94	0.943	1.01	0.924
CC(=O)Nc1ccccc1 [Acetanilide]	0.993	1	0.997	1.01
CCN(CC)CCOCCOC(=O)C(CC)(CC)c1ccccc1 [Oxeladin citrate]	1	0.98	0.995	0.973
CO[C@@]12[C@H](COC(N)=O)C3=C(C(=O)C(C)=C(N)C3=O)N1C[C@@H]1N[C@@H]12 [Mitomycin C]	0.0125 (active)	0.013 (active)	0.196	0.00599 (active)
Cc1nc(=O)c2cc(CN(C)c3ccc(C(=O)N[C@@H](CCC(=O)O)C(=O)O)s3)ccc2[nH]1 [Raltitrexed]	1.04	0.997	1	0.991
N#Cc1ccc(Oc2ccc3c(c2)COB3O)cc1 [Crisaborole]	1	1.02	1.01	1.02
Cc1nc(C)c(Cl)c(O)c1Cl [Clopidol]	1.01	0.991	1.01	0.983

Compound	growth AUC normalised to DMSO control (P. vulgatus RND KO)	growth AUC normalised to DMSO control (P. vulgatus WT)	growth AUC normalised to DMSO control [1]	growth AUC normalised to DMSO control [2]
CCOC(=O)O[C@]1(C(=O)OCCl)CC[C@H]2[C@@H]3CCC4=CC(=O)C=C[C@]4(C)[C@H]3[C@@H](O)C[C@@]21C [Loteprednol etabonate]	0.853	0.862	1.01	0.953
CC1=C(C)C(=O)C(C(CCCCCC(=O)O)c2ccccc2)=C(C)C1=O (stereo not drawn) [Seratrodast]	0.944	0.967	1.01	0.999
CC(C)=CCOc1ccc(/C=C/C(=O)c2ccc(OCC=C(C)C)cc2OCC(=O)O)cc1 [Sofalcone]	0.914	0.993	1	0.902
N[C@@H](CCC(=O)N[C@@H](CS)C(=O)NCC(=O)O)C(=O)O [Glutathione]	0.996	1	1	0.956
COc1ccc(C(=O)CC(=O)c2ccc(C(C)(C)C)cc2)cc1 [Avobenzone]	0.939	0.911	0.992	0.976
COc1nc(N)nc2c1ncn2[C@@H]1O[C@H](CO)[C@@H](O)[C@@H]1O [Nelarabine]	0.98	0.981	0.997	0.981
COc1cccc2c1C(=O)c1c(O)c3c(c(O)c1C2=O)C[C@@](O)(C(=O)CO)C[C@@H]3O[C@H]1C[C@H](N)[C@@H](O)[C@H](C)O1 [Epirubicin hydrochloride]	1.02	0.961	1	0.0212 (active)
NC(=O)NS(=O)(=O)c1ccc(N)cc1 [Sulfacarbamide]	0.997	1.01	0.995	1
N=c1ccn2c(n1)O[C@H]1[C@H](O)[C@@H](CO)O[C@H]12 [Ancitabine hydrochloride]	0.971	0.978	1.01	0.991
COC(=O)C1=C(C)NC(C)=C(C(=O)OCCN2CCN(C(c3ccccc3)c3ccccc3)CC2)C1c1cccc([N+](=O)[O-])c1 (stereo not drawn) [Manidipine Dihydrochloride]	1.03	1.02	0.999	1.02
CNCc1cc(-c2ccccc2F)n(S(=O)(=O)c2cccnc2)c1 [Vonoprazan]	1.02	1.04	1	0.995
CC[C@H]1OC(=O)C[C@@H](O)[C@H](C)[C@@H](O[C@@H]2O[C@H](C)[C@@H](O[C@H]3C[C@@](C)(O)[C@@H](O)[C@H](C)O3)[C@H](N(C)C)[C@H]2O)[C@@H](CC=O)C[C@@H](C)C(=O)/C=C/C(C)=C/[C@@H]1CO[C@@H]1O[C@H](C)[C@@H](O)[C@@H](OC)[C@H]1OC [Tylosin]	0.015 (active)	0.0123 (active)	0.997	0.721
CN(CCOc1ccc(NS(C)(=O)=O)cc1)CCc1ccc(NS(C)(=O)=O)cc1 [Dofetilide]	0.985	0.992	0.999	1
CC(C)=CCC1C(=O)N(c2ccccc2)N(c2ccccc2)C1=O [Feprazone]	1.04	1.09	1	0.983
COc1cc2c(cc1OC)CC(=O)N(CCCN(C)C[C@H]1Cc3cc(OC)c(OC)cc31)CC2 [Ivabradine hydrochloride]	1	0.997	1.01	0.965
COc1cc2c(cc1OC)C(=O)C(CC1CCN(Cc3ccccc3)CC1)C2 (stereo not drawn) [Donepezil hydrochloride]	0.997	1.01	0.997	0.981
CC1(C)S[C@@H]2[C@H](NC(=O)C(C(=O)O)c3ccccc3)C(=O)N2[C@H]1C(=O)O (stereo partly drawn) [Carbenicillin disodium salt]	0.0099 (active)	0.00958 (active)	0.0868 (active)	0.00344 (active)
O=C1OC(CN2CCOCC2)CN1/N=C/c1ccc([N+](=O)[O-])o1 (stereo not drawn) [Furaltadone hydrochloride]	0.0255 (active)	0.0192 (active)	0.878	0.856
CCNC(=O)CCC/C=C\C[C@@H]1[C@@H](/C=C/[C@@H](O)CCc2ccccc2)[C@H](O)C[C@@H]1O [Bimatoprost]	1.03	1.04	1.01	0.99
N=C(N)Nc1ccc(C(=O)Oc2ccc3cc(C(=N)N)ccc3c2)cc1 [Nafamostat Mesylate]	1.11	1.03	0.997	0.999
CCC(NC(C)C)C(O)c1ccc(O)c2[nH]c(=O)ccc12 (stereo not drawn) [Procaterol hydrochloride]	1.08	1.09	1	0.987
